The text below walks through data of PubChem BioAssay (Tox21).

Unmarked numbers belong to inactive results. Results filed as inconclusive are left out. Active and inactive are the calls of the source. Calls follow the shape of the full dose curve.
% is scaled to controls: 0 for no effect and ±100 for the full control effect.

Sequence of Muscarinic acetylcholine receptor M1 (Homo sapiens) (P11229 whole entry, looked up): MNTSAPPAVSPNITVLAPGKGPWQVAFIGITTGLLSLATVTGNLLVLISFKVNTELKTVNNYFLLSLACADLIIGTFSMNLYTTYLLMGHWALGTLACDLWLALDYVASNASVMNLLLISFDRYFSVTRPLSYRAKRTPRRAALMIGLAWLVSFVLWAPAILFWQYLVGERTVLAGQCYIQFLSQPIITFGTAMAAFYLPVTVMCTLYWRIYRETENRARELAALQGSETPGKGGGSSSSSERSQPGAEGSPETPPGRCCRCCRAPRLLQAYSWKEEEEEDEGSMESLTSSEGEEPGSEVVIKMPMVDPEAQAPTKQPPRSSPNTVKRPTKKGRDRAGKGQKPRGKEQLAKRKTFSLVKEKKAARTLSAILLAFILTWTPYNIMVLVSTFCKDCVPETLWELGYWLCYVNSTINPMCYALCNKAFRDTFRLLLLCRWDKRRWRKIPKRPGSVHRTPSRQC

One assay has as its target Muscarinic acetylcholine receptor M1 (Homo sapiens) (UniProt P11229). Description: Cholinergic receptor muscarinic 1 (CHRM1) small molecule agonists, cell-based qHTS assay (AID 1963589). Also: nearly all actives have a fitted effect of over 35% in size. Particulars: CHRM1-CHO cells, agonist mode, calcium flux fluorescence; series mostly up to 76.8 µM; activation: at the top concentration. The method, boiled down: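 Agonist-mode qHTS in CHO cells stably carrying human muscarinic M1. Intracellular calcium is tracked by fluorescence every second after compound transfer; each compound runs at 15 concentrations in three independent runs.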
Background: Quantitative high-throughput screening tests each substance at several concentrations.
In the case of `Cc1cc(CCC(=O)OCCOCCOCCOC(=O)CCc2cc(C)c(O)c(C(C)(C)C)c2)cc(C(C)(C)C)c1O`, the “activation” value was 0.262%.

Consider `C[Si](C)O[Si](C)(C)O[Si](C)(C)O[Si](C)C`, for which the “activation” value was 0.576%.

For the compound `C[C@H]1C[C@H](O)c2ccsc2S1(=O)=O`, the “activation” value was -0.0794% [at 35.3 µM].

Take `CC1=CCC(C(C)(C)O)CC1` (stereo not drawn): the Potency entry was “inactive”.

Regarding `CCC(C)=O`, the “activation” value was -0.031%.

`N=c1nc(N2CCCCC2)cc(N)n1O`: the “activation” value was 0.798% [at 35.3 µM].

For the compound `CC(C)CCCC(C)N` (stereo not drawn), the “activation” value is 0.0743% [at 35.3 µM].

Consider `COc1ccc2c(c1)CCCC2=O`, for which the “activation” value was 0.0151% [at 35.3 µM].

As to `CC1=CCC(O)(C(C)C)CC1` (stereo not drawn), the “activation” value is 0.17%.

Turning to `CCCCCCCC(=O)[O-].CCCCCCCC(=O)[O-].[Zn+2]`, the “activation” value is 0.0627% [at 35.3 µM].

As for `COC(=O)c1ccccc1C(=O)c1ccc(OCCN2CCCCC2)cc1`, the “activation” value is -0.529% [at 35.3 µM].

Turning to `c1coc(CNc2ncnc3nc[nH]c23)c1`, the “activation” value is 10.1%.

On to `CC1=C(O)C(=O)C(C)O1` (stereo not drawn), for which the “activation” value is 0.0227%.

Regarding `Cc1[nH]cnc1-c1ccc(Cl)cc1`, the “activation” value was -0.791% [at 35.3 µM].

Take `C1CCCC1`: the “activation” value is -0.186%.

In the case of `CCCC(=O)CC`, the “activation” value is -0.173%.

In the case of `Oc1ccc(Cl)cc1Sc1cc(Cl)ccc1O`, the Potency entry is “inactive”.

`CCOCOCC`: the “activation” value is 0.173%.

Consider `C1C[C@@H]2[C@H]3CC[C@H](C3)[C@@H]2C1`, for which the “activation” value was 0.0351%.

For `CC(C)C(=O)c1ccccc1`, the “activation” value is 0.0525%.

As to `Cc1nc2ccccc2s1`, the “activation” value was 2.18%.

For the compound `O=C(O)c1cc(-c2ccccc2)nc2ccccc12`, the Potency result was “inactive”.

Turning to `COc1cc(C(=S)N2CCOCC2)ccc1O`, the “activation” value was 0.738% [at 35.3 µM].

Regarding `O=C(O)CCCCCCCCCCCC(=O)O`, the Potency result is “inactive”.

Consider `COC(=O)CCCCC(=O)O`, for which the “activation” value was -0.0354%.

For the compound `O=C(c1ccc(O)cc1O)c1ccc(O)cc1O`, the Potency entry was “inactive”.

Regarding `O=C(CCNNC(=O)c1ccncc1)NCc1ccccc1`, the “activation” value is -0.189% [at 35.3 µM].

As to `O=C(O)c1cc(O)c(O)c(O)c1`, the Potency result was “inactive”.

Regarding `NCCc1ccc(O)c(O)c1`, the Potency result is “inactive”.

For `O=C(O)c1ccc(CO)o1`, the “activation” value was -0.296%.

`O=C(O)CSCC(=O)NC1CCSC1=O` (stereo not drawn): the “activation” value is 0.0228% [at 35.3 µM].

Tested on in another assay: not listed separately
Description: cAMP Responsive Elements (CRE) small molecule agonists, cell-based qHTS assay (AID 1963590). Particulars: CRE-bla HEK293T, beta-lactamase FRET ratio, 3 h; series mostly up to 92.4 µM; activation: at the top concentration. Summed up: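 Agonist mode qHTS in CRE-bla HEK 293T cells: compounds dosed from DMSO for 3 h at 37 C/5% CO2, followed by LiveBLAzer B/G FRET substrate for 2 h at room temperature.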
In the case of `Cc1cc(CCC(=O)OCCOCCOCCOC(=O)CCc2cc(C)c(O)c(C(C)(C)C)c2)cc(C(C)(C)C)c1O`, the “activation” value is 19%.

For the compound `COCCCOc1ccnc(CS(=O)c2nc3ccccc3[nH]2)c1C` (stereo not drawn), the “activation” value is -0.701% [at 42.5 µM].

Take `CC(C)(c1ccc(O)cc1)c1ccc(O)cc1`: the Potency entry is “inactive”.

Turning to `C[Si](C)O[Si](C)(C)O[Si](C)(C)O[Si](C)C`, the “activation” value is -3.24%.

With `C[C@H]1C[C@H](O)c2ccsc2S1(=O)=O`, the “activation” value was 0.135% [at 42.5 µM].

In the case of `CCC(C)=O`, the “activation” value is 1.26%.

As for `N=c1nc(N2CCCCC2)cc(N)n1O`, the “activation” value was 0.138% [at 42.5 µM].

Take `CC(C)CCCC(C)N` (stereo not drawn): the “activation” value is -0.664% [at 42.5 µM].

With `COc1ccc2c(c1)CCCC2=O`, the “activation” value was -1.32% [at 42.5 µM].

On to `CC1=CCC(O)(C(C)C)CC1` (stereo not drawn), for which the “activation” value was 0.171%.

With `CCCCCCCC(=O)[O-].CCCCCCCC(=O)[O-].[Zn+2]`, the “activation” value is -1.47% [at 42.5 µM].

For the compound `COC(=O)c1ccccc1C(=O)c1ccc(OCCN2CCCCC2)cc1`, the “activation” value was 0.0515% [at 42.5 µM].

For `c1coc(CNc2ncnc3nc[nH]c23)c1`, the “activation” value was -1.4%.

`CC1=C(O)C(=O)C(C)O1` (stereo not drawn): the “activation” value was 0.326%.

For the compound `Cc1[nH]cnc1-c1ccc(Cl)cc1`, the “activation” value was -0.907% [at 42.5 µM].

As to `C1CCCC1`, the “activation” value is 0.835%.

`CCCC(=O)CC`: the “activation” value is -0.83%.

As for `CCOCOCC`, the “activation” value is 0.847%.

Turning to `C1C[C@@H]2[C@H]3CC[C@H](C3)[C@@H]2C1`, the “activation” value was -0.524%.

For the compound `CC(C)C(=O)c1ccccc1`, the “activation” value is 0.305%.

With `Cc1nc2ccccc2s1`, the “activation” value is -0.23%.

Consider `COCCOCCOCCOCCOCCO`, for which the “activation” value is 1.15%.

In the case of `O=S(=O)(O)c1cccc2ccccc12`, the “activation” value is 0.0725%.

As to `COC(=O)CCCCC(=O)O`, the “activation” value is -1.05%.

Consider `NCCc1ccc(O)c(O)c1`, for which the Potency entry is “inactive”.

With `O=C(O)c1ccc(CO)o1`, the “activation” value was -0.0291%.

As to `O=C(O)CSCC(=O)NC1CCSC1=O` (stereo not drawn), the “activation” value is -0.0213% [at 42.5 µM].
